Screens deposited in PubChem BioAssay by several laboratories.
This is a sample that favours compounds with a hit; in the whole collection about 9.6% have one here.
hDAT+cocaine: modulates human dopamine transporter uptake under cocaine. LLC-PK1 hDAT cells, [14C]-dopamine uptake with cocaine IC80; actives deviate in either direction. B-score at 10 µM. 110,000 tested, 1.3% active. AID 449768;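 active = Z score or B-score, a plate-position-corrected score, falls beyond the plate's 99.7% confidence bounds, in either direction; inactive = both scores lie inside the 99.7% bounds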;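 note: scored against the spread of the other compound wells on the same plate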
PostGolgi ctrl: yeast control strain growth, post-Golgi counter-screen | efflux-deficient yeast background strain, growth absorbance A615, 16 h | inhibition, % at 10 µM | 98,000 tested, 5% active | AID 738
PLAP act: activates human placental alkaline phosphatase | purified PLAP enzyme, luminescent substrate read-out; active compounds read high | 96,000 tested, 1.2% active | activation fold at 20 µM | AID 696 | P05187; in the data active = activation fold above about 2
Target sequence (P05187 whole entry, looked up): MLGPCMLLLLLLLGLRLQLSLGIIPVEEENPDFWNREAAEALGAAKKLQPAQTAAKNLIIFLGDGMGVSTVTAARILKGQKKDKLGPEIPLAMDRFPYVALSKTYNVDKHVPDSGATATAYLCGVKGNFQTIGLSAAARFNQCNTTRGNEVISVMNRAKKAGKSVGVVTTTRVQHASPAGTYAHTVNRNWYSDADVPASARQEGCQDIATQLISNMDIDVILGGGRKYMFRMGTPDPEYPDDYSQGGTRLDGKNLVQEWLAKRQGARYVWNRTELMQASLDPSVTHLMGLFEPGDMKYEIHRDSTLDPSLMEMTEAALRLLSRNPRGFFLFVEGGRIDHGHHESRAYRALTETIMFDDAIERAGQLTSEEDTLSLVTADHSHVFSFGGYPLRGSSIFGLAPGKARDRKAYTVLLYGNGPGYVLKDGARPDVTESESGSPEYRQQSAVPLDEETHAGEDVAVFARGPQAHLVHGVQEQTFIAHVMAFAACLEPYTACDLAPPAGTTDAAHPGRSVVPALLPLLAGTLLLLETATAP
PostGolgi yeast: growth inhibition of a yeast mutant, post-Golgi transport screen; 98,000 tested, 0.9% active; inhibition, % at 10 µM; post-Golgi transport phenotypic cell assay;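 note: yeast cells grown in 1536-well plates; yeast grown about 18 h at 30C before absorbance read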
Cav3 T inh: human Cav3.2 channel inhibition, primary screen. O95180. Cav3.2-expressing cells, Fluo-4 calcium fluorescence FDSS; active compounds read low. B-score at 10 µM. 100,000 tested, 4% active. AID 449739;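 active = single-dose well whose peak fluorescence ratio is a statistical outlier from its plate by either plate-standardised score or position-corrected B-score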
* = called active by the depositor. Cut-off read from the data, not from the text of the source, unless noted: active = inhibition above about 30%; inactive = the rest.

For Cn1nc(C(F)(F)F)c(C#N)c1N1CCN(c2ccc(F)cc2)CC1 the results were hDAT+cocaine 0.967, PostGolgi ctrl 73.5*, PLAP act 0.9, PostGolgi yeast 2.9 and Cav3 T inh -0.661.
Cc1nc2ccc(NC(=O)N3CCSCC3)cc2s1 was read as hDAT+cocaine -0.568, PostGolgi ctrl 30.9*, PLAP act 0.7, PostGolgi yeast 18.4 and Cav3 T inh -0.765.
Cc1cccc(-n2nnnc2SCC(=O)c2cc(C)n(Cc3ccco3)c2C)c1 was read as hDAT+cocaine -0.802, PostGolgi ctrl 5.7, PLAP act 0.8, PostGolgi yeast 6.1 and Cav3 T inh -2.93.
`Cc1cccc(Cn2c(=O)c3c(nc4n3CCCN4Cc3ccccc3)n(C)c2=O)c1` gave hDAT+cocaine 3.03*, PostGolgi ctrl 41.9*, PLAP act 1.3, PostGolgi yeast -5.6 and Cav3 T inh -3.96.
Screening CCc1ccc(Cn2nnc(C(=O)NCc3ccccc3OC)c2N)cc1 returned hDAT+cocaine -0.717, PostGolgi ctrl -5.6, PLAP act 1, PostGolgi yeast 4.7 and Cav3 T inh -7.14*.
COc1ccc(C2N3CC4(C)CN2CC(C)(C3)C4)cc1OC (stereo not given) was read as hDAT+cocaine -7.5*, PostGolgi ctrl 1.5, PLAP act 0.9 and PostGolgi yeast 0.2.
Screening CCOC(=O)C1CSC(CC(=O)Nc2ccc(Cl)c(Cl)c2)C(=O)N1 (stereo not given) returned hDAT+cocaine 1.35, PostGolgi ctrl 2.1, PLAP act 1.2, PostGolgi yeast -5.5 and Cav3 T inh -2.42.
CCCc1cc(Nc2cccc(OC)c2)n2ncnc2n1 was read as hDAT+cocaine -0.481, PostGolgi ctrl 10.1, PLAP act 2.3*, PostGolgi yeast 18.5 and Cav3 T inh 0.131.
Screening CC1CC(C)CN(c2ncnc3c2cnn3Cc2ccc(Cl)cc2)C1 (stereo not given) returned hDAT+cocaine 1.36, PostGolgi ctrl 50.8*, PLAP act 0.9, PostGolgi yeast 4.1 and Cav3 T inh -4.85.
`CCN1CCN(c2nc(-c3ccncc3)nc3ccccc23)CC1` gave PostGolgi ctrl 5.6, PLAP act 1.1 and PostGolgi yeast 8.3.
For Cc1cc(NC(=O)COC(=O)c2cc3c(s2)CCC(C)C3)no1 (stereo not given) the results were hDAT+cocaine -1.14, PostGolgi ctrl -3.7, PLAP act 0.9, PostGolgi yeast -3.0 and Cav3 T inh -0.414.
Screening CCCCC(=O)Nc1nc2ccc3nc(C)sc3c2s1 returned hDAT+cocaine -0.181, PostGolgi ctrl 44.5* and PostGolgi yeast 0.7.
COc1ccc(C)cc1-n1nnnc1SCc1csc(C)n1 was read as hDAT+cocaine -8.25*, PostGolgi ctrl 0.0, PLAP act 1.7, PostGolgi yeast 17.1 and Cav3 T inh 0.853.
Screening N=c1c(-c2nc3ccccc3[nH]2)cc(C(=O)c2cccs2)nn1-c1ccc(Cl)cc1 returned hDAT+cocaine -0.312 and Cav3 T inh 0.475.
For COc1cccc(/C(C#N)=C/c2c(-c3ccc(Cl)cc3)nc3c(C)cccn23)c1 the results were hDAT+cocaine 0.403, PostGolgi ctrl 49.3*, PLAP act 1.2, PostGolgi yeast 6.9 and Cav3 T inh -3.43.
Screening COc1cc(C(=O)Nc2cc(Cl)ccc2C)c(-n2cnnn2)cc1OC returned hDAT+cocaine 0.11, PostGolgi ctrl -4.9, PLAP act 1, PostGolgi yeast 6.2 and Cav3 T inh 0.0865.
Screening CCOC(=O)c1cnc(-n2nc(C)cc2C)nc1NC(C)c1ccccc1 (stereo not given) returned hDAT+cocaine -0.233, PostGolgi ctrl 44.4*, PostGolgi yeast 8.1 and Cav3 T inh -8.81*.
O=C(NC(CSCc1ccccc1)C(=O)N/N=C/c1ccc(O)cc1O)c1ccc([N+](=O)[O-])cc1 (stereo not given) was read as hDAT+cocaine 0.00784, PostGolgi ctrl -0.1, PLAP act 2.7*, PostGolgi yeast 7.3 and Cav3 T inh -4.7*.
For CC(C)(C)C(=O)NC1(C(F)(F)F)C(=O)Nc2c1c(=O)[nH]c(=O)n2Cc1ccco1 (stereo not given) the results were PostGolgi ctrl 2.7, PLAP act 0.9 and PostGolgi yeast 2.8.
Screening CC(C)OC(=O)c1cn(-c2ccccc2)nc1-c1ccco1 returned hDAT+cocaine 0.0901, PostGolgi ctrl 16.2, PLAP act 1.3, PostGolgi yeast -3.9 and Cav3 T inh -0.00181.
For COc1cc(/C=N/N(C)c2ccccc2)cc(Cl)c1O the results were hDAT+cocaine -0.125, PostGolgi ctrl 47.7*, PLAP act 0.9, PostGolgi yeast 1.8 and Cav3 T inh 0.988.
For Cn1c(SCC(=O)N2c3ccccc3Sc3ccc(Cl)cc32)nnc1-c1ccco1 the results were hDAT+cocaine 0.0115, PostGolgi ctrl 59.6*, PostGolgi yeast 53.3* and Cav3 T inh -3.82.
Cn1c(=O)c2cc(S(=O)(=O)NCCC(=O)NCC3CCCO3)ccc2n(C)c1=O (stereo not given) was read as hDAT+cocaine -0.059, PostGolgi ctrl 12.8, PLAP act 1, PostGolgi yeast -1.6 and Cav3 T inh 0.265.
Screening CC(C)Cn1c(SCc2nnc(-c3cccs3)o2)nc(O)cc1=O returned hDAT+cocaine 0.0695, PostGolgi ctrl 12.8, PLAP act 1.4, PostGolgi yeast 4.2 and Cav3 T inh -0.197.
Screening CCCc1cc(Nc2cccc(OCC)c2)n2ncnc2n1 returned hDAT+cocaine 0.199, PostGolgi ctrl 9.0, PLAP act 2*, PostGolgi yeast -5.3 and Cav3 T inh -0.0654.
O=C(Cc1ccccc1)N/N=C/c1ccccc1OCc1ccc(Cl)cc1 was read as hDAT+cocaine 0.00987, PostGolgi ctrl 24.2, PLAP act 0.7, PostGolgi yeast -9.3 and Cav3 T inh -0.75.
Screening CCOC(=O)C1CCN(C(=O)COC(=O)COc2ccccc2OC)CC1 returned hDAT+cocaine -8.48*, PostGolgi ctrl 3.3, PLAP act 1.3, PostGolgi yeast -10.9 and Cav3 T inh 0.0213.
For Cc1cc(S(=O)(=O)NCCc2ccccc2)c(C)s1 the results were hDAT+cocaine -0.0328, PostGolgi ctrl 13.3, PLAP act 0.9, PostGolgi yeast -3.2 and Cav3 T inh -3.15.
Screening Cc1oc(-c2ccccc2Cl)nc1CSCC(=O)N1CCCC1 returned hDAT+cocaine 1.92, PostGolgi ctrl -2.0, PLAP act 1.7, PostGolgi yeast 18.2 and Cav3 T inh -0.403.
`Oc1ccc(C(=S)N2CCCCCC2)cc1` gave hDAT+cocaine -1.17, PostGolgi ctrl 30.2*, PLAP act 0.9, PostGolgi yeast -20.0 and Cav3 T inh 2.81.
For Cc1ccc2c(c1)C(O)(c1c(C)[nH]c3ccccc13)C(=O)N2 (stereo not given) the results were hDAT+cocaine 1.15, PostGolgi ctrl 9.6, PLAP act 1.2, PostGolgi yeast -5.1 and Cav3 T inh -4.08*.
